Source: PubChem BioAssay AID1159580 (chemical genetic matrix, 2015)
About 2,000 (36%) of roughly 5,500 compounds were called active. Another 18% or so got no clear call; they are omitted. Rule as the data show it: active = normalized growth mostly below about 0.91 (no sharp cut-off); inconclusive = no clear call, values can overlap the other calls; inactive = mostly above about 0.92. The list shows a part of the results.

Assay: chemical genetic growth profiling, strain panel (AID 1159580);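 also: tested at 20 µM; growth read once vehicle control cultures reached saturation at 30 °C; 1 = growth at the plate median or of vehicle wells; lower values mean less growth of the strain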
Conditions: growth OD

Measured: normalized growth

COP(=O)(OC)OC=C(Cl)Cl
inactive: S. cerevisiae deletion strains, locus YJR075W, strain HOC1, hits give low values 0.962 | S. cerevisiae deletion strains, locus YKL009W, strain mrt4, hits give low values 0.951 | S. cerevisiae deletion strains, locus YKL068W, hits give low values 0.986 | S. cerevisiae deletion strains, locus YKL085W, strain MDH1 (second series), hits give low values 0.981 | S. cerevisiae deletion strains, locus YKL085W, strain MDH1, hits give low values 0.981 | S. cerevisiae deletion strains, locus YKL160W, strain elf1, hits give low values 0.999 | S. cerevisiae deletion strains, locus YKL190W, strain CNB1, hits give low values 0.994 | S. cerevisiae deletion strains, locus YKR001C, strain vps1, hits give low values 0.992 | S. cerevisiae deletion strains, locus YKR026C, strain gcn3, hits give low values 1.01 | S. cerevisiae deletion strains, locus YKR091W, strain srl3, hits give low values 0.997 | S. cerevisiae deletion strains, locus YLL001W, strain dnm1, hits give low values 1.01 | S. cerevisiae deletion strains, locus YLL026W, hits give low values 0.997 | S. cerevisiae deletion strains, locus YLL041C, strain sdh2, hits give low values 1 | S. cerevisiae deletion strains, locus YLR027C, strain aat2, hits give low values 1 | S. cerevisiae deletion strains, locus YLR039C, strain RIC1, hits give low values 0.979 | S. cerevisiae deletion strains, locus YLR058C, strain SHM2, hits give low values 0.983 | S. cerevisiae deletion strains, locus YLR102C, strain apc9, hits give low values 0.977 | S. cerevisiae deletion strains, locus YLR113W, strain HOG1, hits give low values 1.02 | S. cerevisiae deletion strains, locus YLR221C, strain rsa3, hits give low values 0.999 | S. cerevisiae deletion strains, locus YLR258W, strain gsy2, hits give low values 0.999 | S. cerevisiae deletion strains, locus YLR262C, strain YPT6 (second series), hits give low values 1.01 | S. cerevisiae deletion strains, locus YLR262C, strain YPT6, hits give low values 0.97 | S. cerevisiae deletion strains, locus YLR268W, strain sec22, hits give low values 0.996 | S. cerevisiae deletion strains, locus YLR320W, strain mms22, hits give low values 1.01 | S. cerevisiae deletion strains, locus YLR330W, strain CHS5, hits give low values 0.996 | S. cerevisiae deletion strains, locus YLR342W, strain FKS1 (second series), hits give low values 0.971 | S. cerevisiae deletion strains, locus YLR342W, strain FKS1, hits give low values 0.983 | S. cerevisiae deletion strains, locus YLR357W, strain rsc2, hits give low values 1.07 | S. cerevisiae deletion strains, locus YLR370C, strain arc18, hits give low values 0.999 | S. cerevisiae deletion strains, locus YLR371W, strain rom2, hits give low values 0.989 | S. cerevisiae deletion strains, locus YLR384C, strain iki3, hits give low values 0.998 | S. cerevisiae deletion strains, locus YLR418C, strain cdc73, hits give low values 1.01 | S. cerevisiae deletion strains, locus YML016C, strain PPZ1, hits give low values 0.986 | S. cerevisiae deletion strains, locus YML032C, strain rad52, hits give low values 0.978 | S. cerevisiae deletion strains, locus YML120C, strain ndi1, hits give low values 0.981 | S. cerevisiae deletion strains, locus YML124C, strain tub3, hits give low values 0.992 | S. cerevisiae deletion strains, locus YMR058W, strain fet3, hits give low values 0.994 | S. cerevisiae deletion strains, locus YMR078C, strain ctf18, hits give low values 0.992 | S. cerevisiae deletion strains, locus YMR125W, strain sto1, hits give low values 0.982 | S. cerevisiae deletion strains, locus YMR129W, hits give low values 0.992 | S. cerevisiae deletion strains, locus YMR205C, strain PFK2, hits give low values 0.991 | S. cerevisiae deletion strains, locus YMR223W, strain ubp8, hits give low values 0.985 | S. cerevisiae deletion strains, locus YMR231W, strain pep5, hits give low values 1.01 | S. cerevisiae deletion strains, locus YMR263W, strain SAP30, hits give low values 0.976 | S. cerevisiae deletion strains, locus YMR307W, strain GAS1, hits give low values 1.1 | S. cerevisiae deletion strains, locus YNL067W, strain RPL9B, hits give low values 0.963 | S. cerevisiae deletion strains, locus YNL071W, strain lat1, hits give low values 1.01 | S. cerevisiae deletion strains, locus YNL128W, strain TEP1, hits give low values 0.956 | S. cerevisiae deletion strains, locus YNL153C, strain GIM3, hits give low values 0.986 | S. cerevisiae deletion strains, locus YNL183C, strain NPR1, hits give low values 0.998 | S. cerevisiae deletion strains, locus YNL209W, strain ssb2, hits give low values 0.998 | S. cerevisiae deletion strains, locus YNL233W, strain BNI4, hits give low values 0.977 | S. cerevisiae deletion strains, locus YNL248C, strain rpa49, hits give low values 0.994 | S. cerevisiae deletion strains, locus YNL250W, strain rad50, hits give low values 0.988 | S. cerevisiae deletion strains, locus YNL271C, strain bni1, hits give low values 0.98 | S. cerevisiae deletion strains, locus YNL298W, strain CLA4, hits give low values 1 | S. cerevisiae deletion strains, locus YNL307C, strain MCK1, hits give low values 1 | S. cerevisiae deletion strains, locus YNL322C, strain KRE1 (second series), hits give low values 1.02 | S. cerevisiae deletion strains, locus YNL322C, strain KRE1, hits give low values 0.985 | S. cerevisiae deletion strains, locus YNR049C, strain mso1, hits give low values 0.982 | S. cerevisiae deletion strains, locus YNR052C, strain pop2, hits give low values 0.991 | S. cerevisiae deletion strains, locus YOL006C, strain TOP1, hits give low values 1.01 | S. cerevisiae deletion strains, locus YOL012C, strain htz1 1.06 | S. cerevisiae deletion strains, locus YOL147C, strain pex11, hits give low values 1 | S. cerevisiae deletion strains, locus YOR001W, strain rrp6, hits give low values 0.996 | S. cerevisiae deletion strains, locus YOR061W, strain CKA2, hits give low values 0.96 | S. cerevisiae deletion strains, locus YOR069W, strain VPS5, hits give low values 0.98 | S. cerevisiae deletion strains, locus YOR070C, strain gyp1, hits give low values 0.99 | S. cerevisiae deletion strains, locus YOR080W, strain dia2, hits give low values 0.987 | S. cerevisiae deletion strains, locus YOR083W, strain WHI5, hits give low values 0.987 | S. cerevisiae deletion strains, locus YOR106W, strain vam3, hits give low values 0.983 | S. cerevisiae deletion strains, locus YOR136W, strain idh2, hits give low values 0.986 | S. cerevisiae deletion strains, locus YOR144C, strain elg1, hits give low values 0.984 | S. cerevisiae deletion strains, locus YOR184W, strain ser1, hits give low values 0.998 | S. cerevisiae deletion strains, locus YOR231W, strain MKK1, hits give low values 1.05 | S. cerevisiae deletion strains, locus YOR265W, strain rbl2, hits give low values 0.988 | S. cerevisiae deletion strains, locus YOR270C, strain vph1, hits give low values 0.976 | S. cerevisiae deletion strains, locus YOR290C, strain snf2, hits give low values 0.997 | S. cerevisiae deletion strains, locus YOR316C, strain cot1, hits give low values 0.971 | S. cerevisiae deletion strains, locus YPL051W, strain arl3, hits give low values 0.998 | S. cerevisiae deletion strains, locus YPL055C, strain LGE1, hits give low values 0.998 | S. cerevisiae deletion strains, locus YPL078C, strain atp4, hits give low values 0.99 | S. cerevisiae deletion strains, locus YPL106C, strain sse1, hits give low values 0.992 | S. cerevisiae deletion strains, locus YPL240C, strain hsp82, hits give low values 1 | S. cerevisiae deletion strains, locus YPL241C, strain CIN2, hits give low values 0.98 | S. cerevisiae deletion strains, locus YPL256C, strain CLN2, hits give low values 1.05 | S. cerevisiae deletion strains, locus YPR119W, strain clb2, hits give low values 0.997 | S. cerevisiae deletion strains, locus YPR141C, strain kar3, hits give low values 0.972 | S. cerevisiae deletion strains, locus YPR163C, strain tif3, hits give low values 0.995 | S. cerevisiae deletion strains, locus YPR167C, strain met16, hits give low values 0.976 | S. cerevisiae deletion strains, strain wtn01, hits give low values 0.995 | S. cerevisiae strains, strain wild type, hits give low values 0.997
